# KDM5B inh = blocks human KDM5B histone demethylase activity | Q9UGL1 | AID 1347165 | KDM5B demethylase, FDH-coupled NADH fluorescence (FDH is formaldehyde dehydrogenase) | Potency, µM (titrated, usually from 57.7 µM), most hits filed as inhibitors | actives 2.6% (n = 220,000); active means well fitted inhibition curve with a large enough effect; further: 0% is about no effect; nearly all actives have a fitted effect of over 70% in size
# Target sequence (Q9UGL1 whole entry, looked up): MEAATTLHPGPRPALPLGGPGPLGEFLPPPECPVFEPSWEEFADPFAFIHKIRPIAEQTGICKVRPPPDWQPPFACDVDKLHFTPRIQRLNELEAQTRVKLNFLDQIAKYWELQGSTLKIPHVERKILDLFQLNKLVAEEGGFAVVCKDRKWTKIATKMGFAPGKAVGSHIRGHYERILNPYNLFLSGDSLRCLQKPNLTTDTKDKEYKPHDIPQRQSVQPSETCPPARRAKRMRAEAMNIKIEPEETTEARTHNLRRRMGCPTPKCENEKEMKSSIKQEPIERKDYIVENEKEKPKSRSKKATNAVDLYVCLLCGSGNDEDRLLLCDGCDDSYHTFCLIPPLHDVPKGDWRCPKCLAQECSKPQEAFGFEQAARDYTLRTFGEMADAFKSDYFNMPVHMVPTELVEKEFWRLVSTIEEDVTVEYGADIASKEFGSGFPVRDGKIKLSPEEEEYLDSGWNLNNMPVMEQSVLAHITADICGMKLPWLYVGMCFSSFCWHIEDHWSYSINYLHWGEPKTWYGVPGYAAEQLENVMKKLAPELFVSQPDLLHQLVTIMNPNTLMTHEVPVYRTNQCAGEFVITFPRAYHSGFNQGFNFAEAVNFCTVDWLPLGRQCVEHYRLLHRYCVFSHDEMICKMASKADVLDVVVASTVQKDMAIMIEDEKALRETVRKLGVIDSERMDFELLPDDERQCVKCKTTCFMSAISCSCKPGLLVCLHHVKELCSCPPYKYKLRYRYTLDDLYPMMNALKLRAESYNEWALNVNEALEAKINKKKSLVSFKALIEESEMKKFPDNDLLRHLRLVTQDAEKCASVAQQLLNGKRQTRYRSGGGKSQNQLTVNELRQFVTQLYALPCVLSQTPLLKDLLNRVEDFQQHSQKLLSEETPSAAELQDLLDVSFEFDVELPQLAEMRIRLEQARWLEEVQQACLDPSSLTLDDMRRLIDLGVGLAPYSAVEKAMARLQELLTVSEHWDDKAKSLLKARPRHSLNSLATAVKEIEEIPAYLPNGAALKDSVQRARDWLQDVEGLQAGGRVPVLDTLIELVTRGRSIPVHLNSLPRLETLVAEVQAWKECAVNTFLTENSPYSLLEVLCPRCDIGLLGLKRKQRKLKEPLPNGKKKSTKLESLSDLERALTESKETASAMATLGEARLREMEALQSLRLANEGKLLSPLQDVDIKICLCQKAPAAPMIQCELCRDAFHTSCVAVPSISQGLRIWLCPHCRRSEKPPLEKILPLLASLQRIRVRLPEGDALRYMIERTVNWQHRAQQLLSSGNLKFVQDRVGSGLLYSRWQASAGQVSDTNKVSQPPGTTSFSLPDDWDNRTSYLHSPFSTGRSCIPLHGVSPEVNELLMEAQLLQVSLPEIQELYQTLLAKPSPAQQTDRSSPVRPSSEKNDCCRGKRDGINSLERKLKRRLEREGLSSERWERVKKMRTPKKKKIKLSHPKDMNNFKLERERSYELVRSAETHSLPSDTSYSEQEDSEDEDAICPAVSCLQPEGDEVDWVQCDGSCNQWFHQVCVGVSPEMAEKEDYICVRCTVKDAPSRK
#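 Here, H3K4me3 peptide (12.5 µM in substrate mix) is demethylated by KDM5BΔAP, 200 nM final, after 10 min compound exposure. Formaldehyde product is coupled through FDH (0.25 U/mL in mix) to NADH fluorescence; 30-min ΔRFU feeds dose-response curves.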
# Numbers without * were called inactive; i = inactive. Shown is part of a subset that was picked to be rich in hits. Potency means the concentration at half of the fitted maximal effect.
SMILES,KDM5B inh
Cc1ccccc1NC(=O)N1CCC(CCNC(=O)c2ccnn2C)CC1,i
COC(=O)N1CCc2nc(-c3ccc(OC)cc3)nc(-c3ccccc3)c2C1,i
CC(=O)Nc1ccc(S(=O)(=O)N[C@H]2CO[C@H]3[C@@H]2OC[C@H]3OC(=O)Nc2ccc(C(C)=O)cc2)cc1,i
COc1ccc(C(=O)N2C[C@@H]3C[C@H](C2)c2ccc(NS(=O)(=O)c4cccc(F)c4)c(=O)n2C3)cc1,i
O=C(Cn1ccn2nc3c(c2c1=O)CCCC3)NCc1ccc(F)cc1,i
Clc1ccccc1C1(c2ccnc(-c3ccccn3)n2)CCNCC1,i
O=C1COc2ccc(-c3ccncc3)nc2CN1CCOc1ccccc1,i
O=C(NCc1cccs1)c1nc(-c2cccnc2)c2ccccn12,i
CN(C)c1cccc(C(=O)NCC2CCN(c3cc(-c4ccc(Cl)cc4)[nH]n3)CC2)c1,32µM*
Cc1cccc(NC(=O)NCC2CCN(CCc3ccc(F)cc3)CC2)c1C,i
C#CCNC(=O)CNC(=O)CCc1ncc(-c2ccccc2)o1,i
Cc1cccc(-n2nc(C)c(CCC(=O)NC3CC3)c2Oc2ccc(F)cc2F)c1,i
COc1ccc(S(=O)(=O)N2CCC(n3cnnc3C3CC3)CC2)cc1,i
CN(C)S(=O)(=O)N1CCOc2ccc(CCC(=O)NCC3CC3)cc2C1,i
CC(C(=O)NC1CCN(Cc2ccccc2)CC1)C1CCOCC1 (configuration not stated),i
O=C(NCc1ccc(F)cc1)c1ccccc1-c1ccccc1,i
CCn1c(CNC(C)c2ccc(F)cc2)nc2cc(S(=O)(=O)N3CCCCC3)ccc21 (configuration not stated),i
COCCC(=O)NC(C)C(=O)N1CCN(c2ccccn2)CC1 (configuration not stated),25µM*
CCOC1CCN(C(=O)c2cc(-c3ccncc3)nc3ccccc23)CC1,i
CC(C)C(=O)N1CCN(C(=O)c2cc(C3CC3)nc3ccccc23)CC1,i
Cc1ccc(NC(=O)Cn2nc(C)c3ccccc32)c(C)c1,i
O=[S+]([O-])(NC1CCCN(c2nc3ncccc3o2)C1)c1cccc(C(F)(F)F)c1 (configuration not stated),i
CCOC(=O)c1c(NC(=O)CSc2ncnc3ccccc23)sc2c1CCCC2,i
Cc1cccc(OCC(=O)NC(C)C(=O)N2CCN(c3ccccn3)CC2)c1 (configuration not stated),35µM*
CCn1cc(-c2c(-c3ccccc3)ncn2C(CO)C(=O)O)cn1 (configuration not stated),i
SMILES,KDM5B inh
O=C(c1ccccc1-c1ncc[nH]1)N1CC[C@@H](c2ccc3c(c2)OCO3)[C@H](O)C1,i
COc1ccccc1-c1cc2c(ccn2C)c(C(=O)NCC2CCN(C)C(=O)C2)n1 (configuration not stated),i
C[S+](=O)([O-])c1cccc(CN2CC(COc3ccccc3)C3(C2)CN(c2ccccc2)C3)c1 (configuration not stated),35µM*
C[C@@H]1CN(C(=O)c2ccc3c(c2)CCC3)C[C@]1(C)O,i
CCCCCCNC(=O)c1cccc2ncccc12,i
Cn1cnc2cc(-c3ccc(F)cc3)cc(C(=O)NCCCn3ccnc3)c21,40µM*
COc1ccc(-c2[nH]nc3ncc(-c4ccc(F)cc4OC)nc23)c(C)c1,7.9µM*
Cc1ccc2cc(C(=O)N(C)C3CCS(=O)(=O)C3)c(C)nc2c1 (configuration not stated),i
Cc1c(-c2ccccc2)[nH]c2c(CNC(=O)C3=NN(C)C(=O)CC3)cc(Cl)cc12,i
COCC1CN(Cc2ccc(Br)s2)CC12CCNCC2 (configuration not stated),10µM*
O=C(C1CCCN(c2nc3ncccc3o2)C1)N1CCOCC1 (configuration not stated),40µM*
COCc1ccc2c(c1)c(OC(C)(C)C(=O)NCc1cnccn1)nn2Cc1cccnc1,i
COc1ccc(C(=O)N2CCC(C3CCNC3)CC2)cc1F (configuration not stated),i
CC(C)(C)c1ccc(C(=O)Nc2nc3c(s2)C[C@@H]2[C@](C)(CO)[C@H](O)CC[C@@]2(C)[C@@H]3CC(=O)NCc2ccco2)cc1,18µM*
O=C(NC1CCCN(c2nc3ncccc3o2)C1)c1ccc(C(F)(F)F)cc1 (configuration not stated),i
O=C(N[C@@H]1CCC[C@@H]1C(=O)N1CCCCCC1)c1ccncc1,i
O=C(O)C(c1c[nH]c2ccccc12)N1CCN(Cc2cccc(Cl)c2)CC1 (configuration not stated),i
COc1ccccc1CNC(=O)C[C@@H]1[C@H](O)CCC2[C@](C)(CO)[C@H](OC(=O)NC3CCCCC3)CC[C@]21C (some centres not stated),i
CC(C)(C)CC(=O)N[C@H]1C[C@H]2C(=O)Nc3ccc(-c4ccsc4)cc3C(=O)N2C1,i
COc1ccc(-c2cc(-c3ccncc3)c3cncn3c2)cc1OC,i
Cc1ccc(CNC(=O)N2CCCC2c2nc(CCOc3ccc(F)cc3)no2)cc1 (configuration not stated),i
Cc1ccc(C(=O)N2CCC3(CC2)N=C(c2cccc(Br)c2)NO3)cc1,32µM*
O=C(CN1CCN(c2ccccn2)CC1)Nc1cccc(Br)c1,i
Cc1ccccc1S(=O)(=O)N1CCCC(Cc2noc(-c3cnccn3)n2)C1 (configuration not stated),i
C=CCN(CC=C)Cc1c(C)[nH]c2c(C)cc(C)cc2c1=O,i
SMILES,KDM5B inh
C=C(Cl)CN1CCN(Cc2ccccn2)CC1,i
O=C(C1CN(S(=O)(=O)c2cccs2)CC12CCCCC2)N1CCCC1 (configuration not stated),i
Cc1ccc(CNC(=O)COC(=O)c2ccc3c(c2)NC(=O)CS3)cc1,i
Cc1n[nH]c(=O)c2c(NC(=O)CSc3nnc(C4CC4)n3-c3ccccc3)oc(C)c12,i
CCOCC(=O)N1CCC(Oc2ncccc2C(=O)N2CCCCC2)C1 (configuration not stated),i
FC(F)(F)c1ccc(N2CCC(N[C@@H]3C[C@@H]4OCC[C@@H]43)CC2)nc1,20µM*
CN(C)C[C@@H]1CN(c2ccccn2)C[C@H]1NC(=O)c1ccc(C#N)cc1,i
O=C(NCc1ccccn1)c1ccc2c(c1)n(Cc1cccc(F)c1)c(=O)c1ccnn12,25µM*
Cc1ccc(N2C(=O)N(Cc3ncc(-c4ccccc4)o3)C(=O)C2C)cc1 (configuration not stated),i
OCC1(Cc2ccc(F)cc2F)CCCN(c2cnc3ccccc3n2)C1 (configuration not stated),28µM*
CN1CCCN(CC(=O)N2CCN(C)C3(CCNC(=O)CC3)C2)CC1 (configuration not stated),i
Cn1nc(CC(=O)NCc2ccccc2CN2CCOCC2)c2ccccc2c1=O,i
OC1(c2cccc3ccccc23)CCN(Cc2ccccc2)C1 (configuration not stated),i
CS(=O)(=O)N[C@H]1C[C@H]2C(=O)Nc3ccc(-c4cccs4)cc3C(=O)N2C1,40µM*
Cc1nnc(NC(=O)c2csc(NC3CC3)n2)s1,i
COc1cccc(/C=C(/C#N)C(=O)c2c[nH]c3cc(F)ccc23)c1,i
CCc1ccccc1N(C(C)=O)c1nc(COc2ccccc2C(N)=O)cs1,i
Cn1nccc1OCc1cn2c(=O)n(C)cc(-c3cccc(OCc4ccccc4)c3)c2n1,40µM*
O=C(c1cc(-c2cnccc2Cl)c2cccn2n1)N1CCOCC1,i
Cc1nc2ccc(C(=O)N3C[C@@H]4CCN(C)C[C@]4(C(=O)O)C3)cc2s1,i
O=C(NCc1ccc2c(c1)OCO2)c1nc(-c2cccc(C(F)(F)F)c2)c2cnccn12,28µM*
O=C(Cc1ccccc1F)N1CCC2(CC1)CN(c1ccncn1)CC2CO (configuration not stated),i
O=C1c2cncnc2OCC(CNC(=O)C2(c3ccccc3)CC2)N1Cc1ccccc1 (configuration not stated),i
CNC(=O)c1cccc(-c2cnc3[nH]cc(CC(=O)Nc4ccccc4Cl)c3c2)c1,i
COc1ccc(CN2CCc3nc(C(C)C)nc(-c4ccc(O)cc4)c3CC2)cc1,i
Cn1cc(CN2C[C@@H](F)[C@@H](OCc3nc4ccc(F)cc4[nH]3)C2)cn1,i
CN1CCC2(C1)CN(Cc1ccccc1)c1ccc(C(=O)NC3CC3)cc12 (configuration not stated),35µM*
CC(C)(C)CC(=O)N[C@H]1C[C@H]2C(=O)Nc3ccc(-c4cccs4)cc3C(=O)N2C1,18µM*
